The supplement of paper PMC12632987
Whole data set: some 2,300 sequences, median “median log2 fold change of GCK-ALFA target abundance (FLAG IP / Myc IP barcode read proportion)” near 0.095, cut for the lowest 2% near -0.47. For the sample, the lowest values were picked, then their nearest neighbours and some sequences at random.

B1: LC3A_132_320 (protein)
chain: MEEKARRIREEILRLIEEAEENIDDLEKVEELVEEIRELARRAEEELTPEQVAEIFEEAAEKADEVSLKADEEGKEDVALLMDGLSVELAALSIRAEEKI
B2: LC3A_free_2_2172 (protein)
chain: MKYRVIIDALGKPEGIAKLVKTLVDLGIEVEVTTEDGTKMTATKETVEEVVKYLLSKKEEIYVELEAVTDKEKADKALDELEKVAEETGISYIVSIEELE
B3: LC3A_28_689 (protein)
chain: NYIEELKKKAEEILEEAAAKGEEAYIEIDFERPITPEEVEEIMDKLEEYIKKYKLKKVNIVINILSENQSQETIDTIMDKAEELEKRIPNVTVIIALPEN
B4: LC3A_3_1500 (protein)
chain: LEEAVERLLEALREAGVSEADIAEARELLEKAREYLTEESIEAITETVRRLAHLPPRLVAAAVLTLLETILEKKLNDEEVKEKAELLAETAESFAESDER
B5: LC3A_28_698 (protein)
chain: SRVDEDIERARKIAEEAIAKGEDALIELTIRPDTTAEDVDRILATIRELAEKMSKTGKLYVVVDVESGVDQANIDRIADELDKLMEEIPNLTAVIALDED
B6: LC3A_141_369 (protein)
chain: KTVTLKLELKNSSLDEVIEKMEELEEEVLKAYEELGGGKVKVTVTLTFKNSKTGETTVIKEEFEADKEELEMLLEGVLIEAASYRLTENADITVTVTLEA
B7: LC3A_28_725 (protein)
chain: NELEESIEKALKKAKELAEKGKSDVIEITIPGNATQEDIEKVIKALEEIAEIVKDLESVSIVIDVEGGVKQEHIDKLADKAEEIEKKYPNVTVIIALDED
B8: LC3A_free_0_2099 (protein)
chain: MTTVVEVLGIIDNENDKEAAEAIAEELKKLGKKLSEEKGWKVTVELKKVNGSYVITVTIEGKGMSIEEGLEIADEIADKIERLAKEHGVEVTIYTSVYEE
B9: LC3A_28_944 (protein)
chain: MTIEEEIEKALKEAKEAKAKKEPAVITITVKGDATEEEIEKVIETIKEIAELLKDIKGSAIIVDVEKGVKEEHINKLLDTLDEIEKKYPNISAIMALDED
B10: LC3A_28_943 (protein)
chain: MSIEEDIEAALKEAKEAKKKGEPAVITITVKGTATQEEVDAVIKTIKEIAELLKDIKGSAIIVDIEAGVAQEHVDALMDTLDEIEKKYPNINAIAALDED
B11: LC3A_3_1778 (protein)
chain: ADELIEELLEALREAGKSEETIEAAREVAERLRERGFDEALETFVREMRRLLDVPDDILLDMLEEVLELLETEDLSEEEVIERIEELARLARAEAEIEEL
B12: LC3A_132_256 (protein)
chain: SEELYERFLEEAKELIDKIVDALKAGKDPSPYIKELDELAEEAAEKLSLEELERLVEEAEEYAEERFAERLDPNDPEARRALDIVEMILDSALIEAELRA
B13: LC3A_132_258 (protein)
chain: SEEKKEEFLEKFKELIDKIVEALQAGQDPSPYLKELDELAEEAAEELSLEELEELVEEAEKYARERFAERLDPNDPEARRTLLIVEMILDSALIESELRA
B14: LC3A_28_714 (protein)
chain: SPLEESIKKALEEAKEAAKKGEEAVIEIKVEGEITEEETEKVQKAIEEIAEITKDLKSTTIIVDVDGKVPQEHINKILDKGEEVEKKYPNVTVIFALDEN
B15: LC3A_free_0_2103 (protein)
chain: SVTVVEVVAISKEKWSEEKAKKLKEAAEKLAKELEEKYGMETEVKLEEIDGRQVLTIKAKKEGMSIDEGLEIADYIADHLEEKAKELGVEVEIYESVYEE
B16: LC3A_3_1781 (protein)
chain: AEARIAELLAALEAAGASPETIAAVRAAAEALRARGYEEALATFVEEMRRLLGLPDEIRLAFAQEVLRLIEENDLSEEELTEEIRRLARLARLEAEIEEL
B17: LC3A_free_8_2489 (protein)
chain: KSQELANLASDLLDELEEEVEKKAKELGASELDILDLSLLIGSTIAEAYSLSDESPEKIIEAVREGLEELIERAKEISEELAKKVKELSEKILKELEEKA
B18: LC3A_3_1366 (protein)
chain: MEEKIEELLEYLKKEGKSEETLEAVRKTLEALIEKGYEEAAETFIELMKKLSHLPDELLLDFAKEVLEKVENEDLSEEELIEFIKEEAKIAENEAEIIEL
B19: LC3A_28_772 (protein)
chain: MDIKENAAKAIAEAKAAAAAGEEAVIEIKVPDGATEEDIEIVIKALEEIAEITKDMKSISVVIDVDGGVKQEHLDKLAKAAEEIEEKYPNVTVIIALDEN
B20: LC3A_free_39_2201 (protein)
chain: SEEEFEKYKEELLKLAEKEGEEALKEAKELLKEIEGNVNLAKTVLEEVKRAVEEGADVLELLKELLKLVKELKKEGKSEEEIIKEMKAKADVIINLIPID
B21: LC3A_28_1312 (protein)
chain: SKLKKQFEEAIKEVEAAAAAGEPVVVTIDITAEEAEKELEEILKLLEELAKVASKAPGATIIIDVDEDVKPENLKKIAEKAEELEKKYPNVTVIIAIEDK
B22: LC3A_127_171 (protein)
chain: ELEELLEEALEVAEELSELLEEEDYDFEEIEELTRELLELAKKILELDPRAEDALETAEEMLELLEEMKEADEAEQKELKEHLLMLTEGLIIELLGLQLK
B23: LC3A_free_39_2287 (protein)
chain: SEEELEEAVERLEELLEEIEGVSEEEKEIILEAARESLEMAKAILEALEELRRLGGDVAEAAREIAALIRELRAAGASLEERTAAVIEKARDLVNLIPID
B24: LC3A_132_291 (protein)
chain: QQEKAEELKKEIKEIVEEMKENIDDEEKVRKLLEELEKLMKRAEKELSPELLAEVFEELSELLEELSEEFDEAGKEDLALEADSLAIEAASLALRAKEKI
B25: LC3A_127_206 (protein)
chain: KEKELLKKAEKLAEKAEEAVDKIPKEGEKAREEAIKLLEELAKLLKQIPSLKEALEDTEQAIKLLKETAKLSPAEREETIEQISQIISGILIEIESELLK
B26: LC3A_free_46_2354 (protein)
chain: VEAKIEVDLLHEDEEVLKKAVEAIKEAAKKIAKKYGLKVEIKEKIEKLPDGSYFAEIEITLKGEDKETLEKAVNELINEIDEIAKKYDVAAIISYEIIEK

molecular target: MAP1LC3A, Q9H492; experiment: median log2 fold change of GCK-ALFA target abundance (FLAG IP / Myc IP barcode read proportion) (log2 ratio); each designed protein is fused to an ALFA-tag nanobody in HEK293 cells to bring the named protein to FLAG-tagged glucokinase (GCK); Myc marks an untargeted standard; higher = target protein stabilised (more abundant); conditions: target protein: 3xFLAG-MCP-GCK-ALFA reporter; HEK293 landing pad (RPLP)
Procedure, shortened: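 The readout is target abundance, the per-binder median log2 ratio of FLAG to Myc barcode read proportions. It came from HEK293 landing-pad cells carrying a recombined ALFA-nanobody-fused binder library, induced with 2 μg mL^−1 doxycycline and transfected with a plasmid for a FLAG-tagged target and a Myc-tagged standard. After 48 h, lysates were immunoprecipitated with anti-FLAG and anti-Myc, and circular RNA barcodes were reverse transcribed, amplified and sequenced. Each barcode needed a proportion of at least 10^−7 in both replicates and each binder at least 3 barcodes per replicate, a pseudocount of 10^−6 was added, and the replicates were pooled.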

Row | Binder | median log2 fold change
1 | B1 | 0.104
2 | B2 | -8.53e-05
3 | B3 | -0.0908
4 | B4 | 0.0772
5 | B5 | -0.304
6 | B6 | -0.618
7 | B7 | 0.164
8 | B8 | -0.379
9 | B9 | -0.897
10 | B10 | -0.355
11 | B11 | -0.0575
12 | B12 | -0.217
13 | B13 | -0.582
14 | B14 | 0.219
15 | B15 | 0.15
16 | B16 | 0.24
17 | B17 | 0.0352
18 | B18 | 0.0931
19 | B19 | 0.202
20 | B20 | 0.451
21 | B21 | -0.0764
22 | B22 | -0.77
23 | B23 | 0.257
24 | B24 | -0.27
25 | B25 | 0.148
26 | B26 | -1.38e-07
